Reference: PubChem BioAssay (NCATS)
Results filed as inconclusive are left out. Active and inactive are the calls of the source. Calls follow the shape of the dose curve; as a rule, active = well fitted inhibition curve with a large enough effect; inconclusive = small, poorly fitted or top-dose-only effect; inactive = flat fitted curve, though single readings scatter. Bridge positions count the residues as written; N and C are the ends. Square brackets hold non-standard residues; d marks the D form. Peptide text beside a SMILES is read from it. * marks the point of attachment. Ileψ(thiazoline)Cys = CC[C@H](C)[C@H](N)C1=N[C@H](C(=O)*)CS1; d(aIle) = CC[C@H](C)[C@@H](N)C(=O)O; dOrn = NCCC[C@@H](N)C(=O)O

System: CP291
Experiment: qHTS profiling for inhibitors of Plasmodium falciparum proliferation (AID 504749); also: nearly all actives have a fitted effect of over 60% in size
Conditions: P. falciparum in erythrocytes, SYBR Green DNA, 72 h; series mostly up to 12.8 µM
Procedure, shortened: (§1)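 Readout was DNA-dye fluorescence from lysed cultures, ex 485/em 535 nm. Parasitized red cells had grown 72 h with compound; data scaled between 0.29 uM artemisinin and DMSO wells and corrected using vehicle-only plates.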
Potency is read from the fitted curve at half-maximal effect.

Potency, active:
O=C(N/N=C\c1ccc([N+](=O)[O-])o1)c1ccc(O)cc1 4.55 µM

Potency, inactive:
C[C@@H]1C[C@H]2[C@@H]3C[C@H](F)C4=CC(=O)C=C[C@@]4(C)[C@]3(F)[C@H](O)C[C@]2(C)[C@@]1(O)C(=O)CO, C[C@H](O)Cn1cnc2c1c(=O)n(C)c(=O)n2C, CCCCC[C@H](O)/C=C\[C@@H]1[C@H](O)CC(=O)[C@@H]1CCCCCCC(=O)O, CC(=C(CCOP(=O)(O)O)SC(=O)c1ccccc1)N(C=O)Cc1cnc(C)nc1N, NC[C@@H]1O[C@@H](O[C@H]2[C@H](O)[C@H](O[C@@H]3O[C@H](CO)[C@@H](O)[C@H](N)[C@@H]3O)[C@@H](N)C[C@H]2N)[C@H](N)C[C@@H]1O, CCc1c(C)[nH]c2c1C(=O)[C@H](CN1CCOCC1)CC2, C=C1c2c(Cl)ccc(O)c2C(O)=C2C(=O)[C@@]3(O)C(O)=C(C(N)=O)C(=O)[C@@H](N(C)C)[C@@H]3[C@@H](O)[C@H]12, CC[C@H](C)[C@H](N)C1=N[C@H](C(=O)N[C@@H](CC(C)C)C(=O)N[C@@H](CCC(=O)O)C(=O)N[C@@H](C(=O)N[C@H]2CCCCNC(=O)[C@@H](CC(N)=O)NC(=O)[C@@H](CC(=O)O)NC(=O)[C@@H](Cc3cnc[nH]3)NC(=O)[C@@H](Cc3ccccc3)NC(=O)[C@@H]([C@@H](C)CC)NC(=O)[C@@H](CCCN)NC2=O)[C@@H](C)CC)CS1 ({Ileψ(thiazoline)Cys}-LE[d(aIle)]K[dOrn][d(aIle)][dF][dH][dD][dN]; lactam 4-C), CCOC(=O)O[C@@H](C)OC(=O)[C@@H]1N2C(=O)[C@@H](NC(=O)[C@@H](N)c3ccccc3)[C@H]2SC1(C)C, Cc1cccc(CN2CCN([C@@H](c3ccccc3)c3ccc(Cl)cc3)CC2)c1, Cc1ccsc1/C=C\C1=NCCCN1C, O=C(O)COCCN1CCN([C@@H](c2ccccc2)c2ccc(Cl)cc2)CC1, C#C[C@]1(O)CC[C@@H]2[C@H]3CCC4=CCCC[C@@H]4[C@@H]3CC[C@@]21C, CC1(C)[C@@H](OC(=O)CCC(=O)O)CC[C@@]2(C)[C@H]1CC[C@@]1(C)[C@H]2C(=O)C=C2[C@H]3C[C@](C)(C(=O)O)CC[C@]3(C)CC[C@@]21C, C[C@H](CCC(=O)O)[C@H]1CC[C@@H]2[C@@H]3[C@@H](O)C[C@H]4C[C@@H](O)CC[C@@]4(C)[C@H]3CC[C@@]21C, CN1CCO[C@H](c2ccccc2)c2ccccc2C1

System: CP297
Experiment: as above
Conditions: P. falciparum in erythrocytes, SYBR Green DNA, 72 h; series mostly up to 12.8 µM
Procedure, shortened: as §1

Potency, inactive:
C[C@@H]1C[C@H]2[C@@H]3C[C@H](F)C4=CC(=O)C=C[C@@]4(C)[C@]3(F)[C@H](O)C[C@]2(C)[C@@]1(O)C(=O)CO, C[C@H](O)Cn1cnc2c1c(=O)n(C)c(=O)n2C, CCCCC[C@H](O)/C=C\[C@@H]1[C@H](O)CC(=O)[C@@H]1CCCCCCC(=O)O, CC(=C(CCOP(=O)(O)O)SC(=O)c1ccccc1)N(C=O)Cc1cnc(C)nc1N, NC[C@@H]1O[C@@H](O[C@H]2[C@H](O)[C@H](O[C@@H]3O[C@H](CO)[C@@H](O)[C@H](N)[C@@H]3O)[C@@H](N)C[C@H]2N)[C@H](N)C[C@@H]1O, CCc1c(C)[nH]c2c1C(=O)[C@H](CN1CCOCC1)CC2, C=C1c2c(Cl)ccc(O)c2C(O)=C2C(=O)[C@@]3(O)C(O)=C(C(N)=O)C(=O)[C@@H](N(C)C)[C@@H]3[C@@H](O)[C@H]12, CC[C@H](C)[C@H](N)C1=N[C@H](C(=O)N[C@@H](CC(C)C)C(=O)N[C@@H](CCC(=O)O)C(=O)N[C@@H](C(=O)N[C@H]2CCCCNC(=O)[C@@H](CC(N)=O)NC(=O)[C@@H](CC(=O)O)NC(=O)[C@@H](Cc3cnc[nH]3)NC(=O)[C@@H](Cc3ccccc3)NC(=O)[C@@H]([C@@H](C)CC)NC(=O)[C@@H](CCCN)NC2=O)[C@@H](C)CC)CS1 ({Ileψ(thiazoline)Cys}-LE[d(aIle)]K[dOrn][d(aIle)][dF][dH][dD][dN]; lactam 4-C), CCOC(=O)O[C@@H](C)OC(=O)[C@@H]1N2C(=O)[C@@H](NC(=O)[C@@H](N)c3ccccc3)[C@H]2SC1(C)C, Cc1cccc(CN2CCN([C@@H](c3ccccc3)c3ccc(Cl)cc3)CC2)c1, Cc1ccsc1/C=C\C1=NCCCN1C, O=C(O)COCCN1CCN([C@@H](c2ccccc2)c2ccc(Cl)cc2)CC1, C#C[C@]1(O)CC[C@@H]2[C@H]3CCC4=CCCC[C@@H]4[C@@H]3CC[C@@]21C, CC1(C)[C@@H](OC(=O)CCC(=O)O)CC[C@@]2(C)[C@H]1CC[C@@]1(C)[C@H]2C(=O)C=C2[C@H]3C[C@](C)(C(=O)O)CC[C@]3(C)CC[C@@]21C, C[C@H](CCC(=O)O)[C@H]1CC[C@@H]2[C@@H]3[C@@H](O)C[C@H]4C[C@@H](O)CC[C@@]4(C)[C@H]3CC[C@@]21C, CN1CCO[C@H](c2ccccc2)c2ccccc2C1

Potency, active:
CCC(=O)OCC(=O)[C@@]1(OC(=O)CC)[C@H](C)C[C@@H]2[C@@H]3[C@H]([C@@H](O)C[C@@]21C)[C@]1(C)C=CC(=O)C=C1C[C@@H]3Cl 5.1 µM, O=C(N/N=C\c1ccc([N+](=O)[O-])o1)c1ccc(O)cc1 3.22 µM
